Compound activity: PubChem BioAssay, National Center for Advancing Translational Sciences (NCATS)
Only some compounds are listed: those with a hit (about 7.5% of all), similar ones and a draw of the others.
Luc counter: Kinase-Glo luciferase inhibition (counter-screen). Kinase-Glo luciferase, ATP luminescence, 8 min. Potency, µM (highest dose often 38.3 µM), inactives show at the highest dose activity change, negative = inhibition, most hits filed as inhibitors. hit rate 0.28% among 200,000; further: on the % scale 0 is the no-effect control and ±100 the full control effect; nearly all actives have a fitted effect of over 60% in size
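Inhibition of Kinase-Glo luciferase light generation was assessed at 10 uM ATP in pH 7.2 imidazole buffer, with luminescence measured after eight minutes at ambient temperature.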
ELG1 genotoxic: induces genotoxicity in HEK293T cells with luciferase-tagged ELG1 | HEK293T ELG1-luciferase reporter, luminescence, 16 h | hit rate 1.3% among 330,000 | AID 504466 | Potency, µM (titrated, usually from 46 µM), for the others: at the top dose activity change, positive = activation, most hits filed as activators; further: % of control where 0% means no effect; nearly all actives have a fitted effect of over 60% in size
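HEK293T cells expressing luciferase-tagged ELG1 were exposed to compound or DMSO vehicle for 16 hr at 37 °C and 5% CO2. Luciferase activity was then measured with ONE-Glo after 30 min at room temperature.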
SMN2 splice up: SMN2 splice variant enhancement; Potency, µM (highest dose often 46.1 µM), for inactives: top-dose activity change, positive = activation, usual class: activators; HEK293 SMN2-luciferase splicing reporter, luminescence, 30-36 h; hit rate 2.8% among 210,000; further: % of control where 0% means no effect; nearly all actives have a fitted effect of over 55% in size
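qHTS luciferase splicing reporter: luminescence rises when SMN2 exon 7 is included in transfected HEK293 cells. Compound exposure lasted 30-36 h at 37C, with 4.5 mM final sodium butyrate as control, followed by a ONE-Glo read.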
Rab9 prom act: Rab9 promoter activation. Potency, µM (series often up to 9.22 µM), for inactives: top-dose activation, negative = inhibition, usual class: activators. hit rate 2.8% among 320,000. Huh7 Rab9 promoter-luciferase reporter, luminescence, 24 h; further: % of control where 0% means no effect; nearly all actives have a fitted effect of over 60% in size
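Quantitative HTS format; Huh7 Rab9-luciferase reporter cells (1500/well) receive compound 2 h post-plating, incubate 24 h at 37 °C, then get luciferase reagent for 10 min before luminescence reading.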
NPC1 promoter act: activators of NPC1 promoter. Huh7 NPC1 promoter luciferase reporter, 24 h. Potency, µM (titrated, usually from 9.22 µM), for inactives: at the highest dose activation, most hits filed as activators. hit rate 2.4% among 320,000; further: % of control where 0% means no effect; nearly all actives have a fitted effect of over 60% in size
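Stably transfected Huh7 (NPC1 promoter→luciferase), 1500 cells/well in Opti-MEM + 10% FBS, 2 h settle, then compound 24 h at 37 °C. Luminescence after 10 min with Amplite reagent.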
FLuc modulator: counter-screen for miR-21 project: firefly luciferase inhibitors or activators; P08659; purified FLuc, Km substrates, luminescence inhibition; Potency, µM (series often up to 57.5 µM), without a hit: top-dose activity change, negative = inhibition, actives largely listed as inhibitors; hit rate 6.9% among 360,000; AID 588342;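 further: plate controls were vehicle for no effect and reference inhibitor for full effect; nearly all actives have a fitted effect of over 55% in size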
Target sequence (P08659 whole entry, looked up): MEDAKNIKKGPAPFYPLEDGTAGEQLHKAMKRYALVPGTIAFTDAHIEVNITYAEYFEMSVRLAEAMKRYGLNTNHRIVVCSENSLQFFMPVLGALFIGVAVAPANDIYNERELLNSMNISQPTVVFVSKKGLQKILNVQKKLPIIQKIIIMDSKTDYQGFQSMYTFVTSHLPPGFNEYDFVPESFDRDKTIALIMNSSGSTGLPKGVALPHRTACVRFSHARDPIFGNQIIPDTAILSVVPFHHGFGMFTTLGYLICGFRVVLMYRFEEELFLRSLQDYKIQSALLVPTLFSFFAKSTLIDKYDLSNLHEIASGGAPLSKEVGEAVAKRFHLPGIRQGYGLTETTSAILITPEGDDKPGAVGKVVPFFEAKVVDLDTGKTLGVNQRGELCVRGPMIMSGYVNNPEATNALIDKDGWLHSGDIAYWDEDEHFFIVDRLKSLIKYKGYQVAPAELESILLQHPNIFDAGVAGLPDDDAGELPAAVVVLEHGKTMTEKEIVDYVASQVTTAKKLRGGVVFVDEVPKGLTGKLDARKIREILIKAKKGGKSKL
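Purified P. pyralis luciferase (10nM final) with 10uM D-luciferin and 10uM ATP (Km levels) in 50mM Tris acetate pH 7.5, 10mM Mg acetate, 0.01% Tween-20, 0.05% BSA; qHTS 6-point titration, ~60 µM downward; luminescence read.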
Active calls of the source: *; [ ] = dose if it differs, or a comment. The call rests on the fitted dose curve; in most records, active means well fitted curve in the direction sought with a large enough effect; inconclusive means small, poorly fitted or top-dose-only effect, or another doubt; inactive means no such curve, though single readings can be large; an effect the other way counts as inactive or inconclusive. Potency means the concentration at half of the fitted maximal effect.

Screening O=[N+]([O-])c1ccc(/C=N/Nc2ncc(-c3ccccc3)cn2)cc1 returned Luc counter -1%, ELG1 genotoxic 6%, SMN2 splice up 0%, Rab9 prom act -3%, NPC1 promoter act -3% and FLuc modulator -2%.
Cc1cc(/C=C2\SC(=S)N(C)C2=O)c(C)n1-c1ccc(O)cc1 was read as ELG1 genotoxic inconclusive, Rab9 prom act -26%, NPC1 promoter act -15% and FLuc modulator 0.54µM*.
`Cn1c(CCNC(=O)c2ccccc2)nc2cc(NC(=O)c3ccco3)ccc21` gave Luc counter -2%, ELG1 genotoxic inconclusive, SMN2 splice up 27%, Rab9 prom act 28%, NPC1 promoter act 21% and FLuc modulator inconclusive.
`CCc1c(C)c2ccc(O)c(CN3CCN(c4cc(Cl)ccc4C)CC3)c2oc1=O` gave FLuc modulator -10%.
For Cc1ccc(C(=O)Nc2nnc(S(=O)(=O)N3CCOCC3)s2)cc1 the results were ELG1 genotoxic 0%, Rab9 prom act inconclusive, NPC1 promoter act 4% and FLuc modulator -23%.
COc1cc2ccccc2cc1C(=O)NC(=S)Nc1cccc(C(=O)O)c1 was read as Luc counter 2%, ELG1 genotoxic 17%, SMN2 splice up 20%, Rab9 prom act 2.2µM*, NPC1 promoter act inconclusive and FLuc modulator 13µM*.
COc1ccc2nc(/N=C\N(C)C)sc2c1 was read as Luc counter -8%, ELG1 genotoxic 16%, SMN2 splice up 39%, Rab9 prom act inconclusive, NPC1 promoter act 24% and FLuc modulator 24µM*.
Oc1ccc(Cl)cc1-c1cc(-c2ccco2)[nH]n1 was read as Luc counter -2%, ELG1 genotoxic -4%, SMN2 splice up 3%, Rab9 prom act 26%, NPC1 promoter act 28% and FLuc modulator 19µM*.
Cc1cc2sc3nc(=O)n(-c4ccccc4)c(=O)n3c2cc1C was read as ELG1 genotoxic inconclusive, Rab9 prom act 3.2µM*, NPC1 promoter act inconclusive and FLuc modulator 17µM*.
Screening Nc1nn2c(-c3ccccc3)cc(=O)[nH]c2c1N=Nc1ccc(O)cc1 returned Luc counter -12%, ELG1 genotoxic -11%, SMN2 splice up -44%, Rab9 prom act -1%[1.84 µM], NPC1 promoter act -2% and FLuc modulator 6.7µM*.
`O=C(Nc1ccc2c(c1)OCCO2)c1ccccc1` gave ELG1 genotoxic 3.7µM*, Rab9 prom act 0.79µM*, NPC1 promoter act 0.45µM* and FLuc modulator 3.4µM*.
For N#Cc1c(-c2ccccc2)nc(SCC(=O)Nc2ccccc2)[nH]c1=O the results were Luc counter 3%, ELG1 genotoxic 0%, SMN2 splice up 13%, Rab9 prom act -10%, NPC1 promoter act -3% and FLuc modulator 0%.
`Cc1cc(C(=O)NNc2ccc(C(C)C)cc2)n(C(C)(C)C)n1` gave ELG1 genotoxic -4%, Rab9 prom act 1%, NPC1 promoter act 1% and FLuc modulator 0%.
`Cc1ccc(NC(=O)c2ccc(CSc3nnnn3C)cc2)cc1` gave Luc counter -2%, ELG1 genotoxic inconclusive, SMN2 splice up 8.9µM*, Rab9 prom act 1.6µM*, NPC1 promoter act 2µM* and FLuc modulator 4.8µM*.
O=C(NC1CCCC1)C(=O)N(Cc1cccnc1)C(C(=O)NCC1CCCO1)c1ccco1 (stereo unspecified) was read as Luc counter -7%, ELG1 genotoxic -1%, SMN2 splice up 3%, Rab9 prom act -6%, NPC1 promoter act 0% and FLuc modulator 1%.
CCOC(=O)C1CCN(C(=O)COc2ccc(S(=O)(=O)N3CCCC3)cc2C)CC1 was read as Luc counter 4%, ELG1 genotoxic -7%, SMN2 splice up 1%, Rab9 prom act -3%, NPC1 promoter act -1% and FLuc modulator 0%.
Screening CCOC(=O)Cn1nc(N2CCN(c3ccc(F)cc3)CC2)ccc1=O returned SMN2 splice up -4% and FLuc modulator 1%.
O=C(CSc1ccc(-c2cccnc2)nn1)Nc1ccccc1C(F)(F)F was read as ELG1 genotoxic 5%, Rab9 prom act -2%, NPC1 promoter act -1% and FLuc modulator -3%.
For CC(=O)c1c(C)[nH]c(C(=O)Nc2nc(C)cs2)c1C the results were Luc counter -7%, ELG1 genotoxic 0.52µM*, SMN2 splice up 1.6µM*, Rab9 prom act 0.11µM*, NPC1 promoter act 1µM* and FLuc modulator 0.6µM*.
For O=C(/C=C/c1ccc(Br)cc1)NC(=S)N1CCOCC1 the results were Luc counter inconclusive, ELG1 genotoxic 6%, Rab9 prom act -4%, NPC1 promoter act 2% and FLuc modulator 13µM*.
`COc1ccccc1NC(=S)NNC(=O)c1ccc(Cl)cc1Cl` gave Luc counter 1%, ELG1 genotoxic 4%, SMN2 splice up 16µM*, Rab9 prom act 28%, NPC1 promoter act 12% and FLuc modulator 11µM*.
Screening CCc1nc(-c2ccc(-c3ccc(OC)cc3)nc2OC)no1 returned Luc counter 2%, ELG1 genotoxic inconclusive, SMN2 splice up inconclusive, Rab9 prom act inconclusive, NPC1 promoter act inconclusive and FLuc modulator 21µM*.
For CCOc1ccc2nc(NC(=O)Cc3cccs3)sc2c1 the results were Luc counter 18%, ELG1 genotoxic inconclusive, SMN2 splice up inconclusive, Rab9 prom act inconclusive, NPC1 promoter act inconclusive and FLuc modulator 12µM*.
`COc1ccc(OC)c(NC(=O)C(C)n2c(=O)c(-c3ccccc3NC(C)=O)nc3ccccc32)c1` (stereo unspecified) gave FLuc modulator -7%.
CCCOc1ccc(CNC(=O)C2CCCN(c3nc4c(C)cc(C)cc4s3)C2)cc1 (stereo unspecified) was read as SMN2 splice up 3% and FLuc modulator 0%.
`Cc1ccc(OCCCC(=O)Nc2nc3ccccc3[nH]2)cc1` gave Luc counter 3%, ELG1 genotoxic 0%, SMN2 splice up 9%, Rab9 prom act 3%, NPC1 promoter act 7% and FLuc modulator 3%.
For O=C(Nc1nc(-c2cccs2)cs1)c1ccc(S(=O)(=O)N2CCCCC2)cc1 the results were Luc counter -2%, ELG1 genotoxic 3%, SMN2 splice up -84%, Rab9 prom act -12%, NPC1 promoter act -7% and FLuc modulator 10%.
For COc1ccc(OCc2cc(C(=O)N(C)Cc3cc(C)no3)no2)c(Cl)c1 the results were ELG1 genotoxic inconclusive, Rab9 prom act 4µM*, NPC1 promoter act 2.8µM* and FLuc modulator 6µM*.
Screening Cc1sc2nc(-c3cccs3)oc(=O)c2c1C returned ELG1 genotoxic 3%, Rab9 prom act -2%, NPC1 promoter act 15% and FLuc modulator 11µM*.
